Tests used:
[1] = biological target: Tumor necrosis factor receptor superfamily member 10B (Homo sapiens) (UniProt O14763); test: viability loss of caspase-8 NB7 cells with TRAIL – with/without TRAIL, luminescence panel, confirmation (AID 651596); conditions: NB7 neuroblastoma + caspase-8, TRAIL sensitization, NB7 Caspase-8, with TRAIL, mean of runs, at 10 µM, stronger effect = higher value
[2] = as above; conditions: NB7 neuroblastoma + caspase-8, without TRAIL, NB7 Caspase-8, without TRAIL, mean of runs, at 10 µM

Tumor necrosis factor receptor superfamily member 10B (Homo sapiens), sequence (O14763 whole entry, looked up): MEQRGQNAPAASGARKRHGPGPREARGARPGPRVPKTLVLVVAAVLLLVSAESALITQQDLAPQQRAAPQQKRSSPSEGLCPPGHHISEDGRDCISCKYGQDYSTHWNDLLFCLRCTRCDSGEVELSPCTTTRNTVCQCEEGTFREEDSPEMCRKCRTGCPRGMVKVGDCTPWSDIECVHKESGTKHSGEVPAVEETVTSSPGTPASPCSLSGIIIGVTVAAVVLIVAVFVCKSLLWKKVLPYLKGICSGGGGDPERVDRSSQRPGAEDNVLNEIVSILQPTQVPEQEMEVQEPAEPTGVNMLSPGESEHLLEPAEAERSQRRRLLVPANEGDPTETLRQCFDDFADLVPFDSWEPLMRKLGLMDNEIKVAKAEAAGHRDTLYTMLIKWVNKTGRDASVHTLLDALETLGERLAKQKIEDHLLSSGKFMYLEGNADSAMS

O=C(Nc1ccc(N2CCOCC2)cc1)c1cnccn1
activity [1]: 84.4% | activity [2]: 82.8%

O=C(/C=C/c1cccnc1)/C=C/c1cccnc1
activity [1]: 91.5% | activity [2]: 69.7%

CC(=O)c1c(C)[nH]c(C(=O)Nc2ccc(C)cn2)c1C
activity [1]: 75.9% | activity [2]: 77.6%

COc1cccc2sc(N(C)c3ccccc3)nc12
activity [1]: 58.3% | activity [2]: 61.2%

C#CC(=O)N(c1cccc(OC)c1)C(C(=O)NC1CCCC1)c1cccs1 (stereo not given)
activity [1]: 99.4% | activity [2]: 99.5%

Fc1ccc(-c2nc(-c3cnccn3)no2)c(Cl)c1
activity [1]: 59.1% | activity [2]: 58.1%

COc1ccc(C=C2CCc3ccccc3C2=O)cc1
activity [1]: 90.9% | activity [2]: 91.4%

CCOC(=O)c1sc2nc(-c3cccnc3)ccc2c1N
activity [1]: 56% | activity [2]: 49.2%

Clc1ncnc2c1oc1ccccc12
activity [1]: 82.7% | activity [2]: 60.4%

CCc1nc(N)nc(N)c1-c1ccc(NCCN)c([N+](=O)[O-])c1
activity [1]: 80.7% | activity [2]: 81.5%

COc1ccc(C(=O)Nc2ccccc2C(=O)N/N=C/c2ccncc2)cc1OC
activity [1]: 97.7% | activity [2]: 96.3%

CC(C)COCc1ccc(O)c2ncccc12
activity [1]: 38.6% | activity [2]: 32.1%

CCOc1ccc2nc(N3C(=O)CNC3=S)sc2c1
activity [1]: 65.2% | activity [2]: 60.6%

COc1ccc(C2C(C(=O)N3CCN(c4ccccc4)CC3)c3ccccc3C(=O)N2C)cc1OC (stereo not given)
activity [1]: 71.8% | activity [2]: 64.5%

Nc1cc2sc(-c3ccc(C(=O)O)cc3)nc2cc1Cl
activity [1]: 52.8% | activity [2]: 42.5%

Cc1nc(N)nc(N)c1/C=C/C(C)(C)c1ccc(Cl)cc1
activity [1]: 54.5% | activity [2]: 61.7%

Cc1cc(NC2CCCC2)n2ncc(-c3ccccc3)c2n1
activity [1]: 69.1% | activity [2]: 69.1%

O=C(OCc1cc(=O)oc2cc(O)ccc12)c1cc(S(=O)(=O)N2CCOCC2)ccc1F
activity [1]: 84.1% | activity [2]: 70.9%

COc1ccc(-c2cc(C(=O)OCC(=O)N3CCOCC3)c3ccccc3n2)cc1
activity [1]: 36.6% | activity [2]: 49.6%

Cc1ccc2nc(NC(=O)c3ccc(-c4nc5ccccc5s4)s3)sc2c1
activity [1]: 56.8% | activity [2]: 17%

COc1ccc(CC(N)c2csc(NC(=O)Nc3cccc(C(F)(F)F)c3)n2)cc1 (stereo not given)
activity [1]: 39.6% | activity [2]: 87%

c1ccc(CSc2ccc(-c3ccco3)nn2)cc1
activity [1]: 57.6% | activity [2]: 45.9%

O=C(Nc1ccc2[nH]ccc2c1)c1ccc(F)cc1
activity [1]: 89.7% | activity [2]: 87%

O=C(Nc1ccc2c(c1)OCO2)N1CCN(Cc2ccco2)CC1
activity [1]: 78.8% | activity [2]: 75.2%

CC(=O)c1ccccc1OCC(O)CN1CCN(CCN2C(=O)c3cccc4cccc(c34)C2=O)CC1 (stereo not given)
activity [1]: 45.6% | activity [2]: 16.4%

Cc1ccc2nc(-c3ccncc3)cc(C(=O)Nc3ccncc3)c2c1
activity [1]: 19.9% | activity [2]: 6.6%

CCOC(=O)/C(=C/c1ccc(OC(F)F)cc1)C1=Nn2c(nnc2-c2ccc(Cl)cc2)SC1
activity [1]: 98.8% | activity [2]: 97.1%

Cc1ccc(C(=O)Nc2ccc(C)c(S(=O)(=O)N(C)C)c2)s1
activity [1]: 52.5% | activity [2]: 66.5%

COc1cc2sc3ccc(-c4ccc(CN5CCOCC5)cc4)cc3c(=O)c2cc1OC
activity [1]: 46.9% | activity [2]: 41.8%

O=C(NC(=S)Nc1ccccn1)c1ccc(-c2ccccc2)cc1
activity [1]: 76.3% | activity [2]: 72.8%

CC(C)NC(=O)c1ccc2c3n(nc2c1)-c1ccccc1CO3
activity [1]: 95.8% | activity [2]: 95.5%

O=C(NC1CCCCC1)C(c1cccnc1)N(C(=O)CCl)c1ccc(F)cc1 (stereo not given)
activity [1]: 99.2% | activity [2]: 98.8%

Cc1c(P(=S)(c2ccccc2)c2ccccc2)[n+]2ccccc2n1C/C=C/c1ccccc1
activity [1]: 83.3% | activity [2]: 56.9%

CCOc1ccc2nc(NC(=O)c3ccc(C)o3)sc2c1
activity [1]: 61.1% | activity [2]: 52.9%

Cc1cccc(CS(=O)(=O)c2ncc(Cl)c(C(=O)Nc3nnc(C(C)C)s3)n2)c1
activity [1]: 93.5% | activity [2]: 86.1%

COc1cc2c3nnc(-c4ccc(F)cc4)c-3cn(Cc3cccc(C)c3)c2cc1OC
activity [1]: 48.9% | activity [2]: 67%

CCOc1ccc2nc(NC(=O)c3ccco3)sc2c1
activity [1]: 74.4% | activity [2]: 69.8%

Cc1ccc(-c2cc(C(=O)N/N=C/c3ccc([N+](=O)[O-])o3)c3ccccc3n2)o1
activity [1]: 83.8% | activity [2]: 73.7%

O=c1oc2c(O)cccc2cc1-c1nc2ccccc2[nH]1
activity [1]: 72% | activity [2]: 68.8%

COc1ccc2c(=O)c(-c3nc(C)cs3)coc2c1
activity [1]: 69.9% | activity [2]: 71.6%

COc1cccc(CSc2nc3ccncc3[nH]2)c1
activity [1]: 87.7% | activity [2]: 88.4%

CCCn1c(C)cc(C(=O)COC(=O)c2ccc[nH]c2=O)c1C
activity [1]: 49% | activity [2]: 49.6%

CCOc1ccc2nc(NC(=O)c3cccc(N4C(=O)CCC4=O)c3)sc2c1
activity [1]: 65.7% | activity [2]: 81.5%

COc1ccc(/C=C(\C#N)C(=O)OCC(=O)Nc2ccc(-c3nc4ccc(C)cc4s3)cc2)cc1
activity [1]: 42.9% | activity [2]: 27.9%

Oc1cc(NCc2ccc(F)cc2)cc2cccnc12
activity [1]: 36.8% | activity [2]: 33.5%

CCN(c1ccccc1)S(=O)(=O)c1ccc(OC)c(NC(=O)c2cc(F)c(F)c(F)c2F)c1
activity [1]: 63.3% | activity [2]: 87.5%

CCCCCCc1cc2cc(C(=O)Nc3ccccc3)c(=O)oc2cc1O
activity [1]: 72.8% | activity [2]: 65.2%

Cc1nc(SCC(=O)Nc2nccs2)c(C#N)c(C)c1C
activity [1]: 90.8% | activity [2]: 92.1%

O=C(CCl)N1c2ccccc2CCc2ccccc21
activity [1]: 99.8% | activity [2]: 99.7%

COc1ccc2cc(CNCCOCCOCCNCc3ccc4cc(OC)ccc4c3)ccc2c1
activity [1]: -7.05% | activity [2]: -2.75%

Cc1cccc(C)c1NC(=O)C1CCN(S(C)(=O)=O)CC1
activity [1]: 0.425% | activity [2]: -3.45%

CCc1ccc(C(=O)Cn2ccsc2=N)cc1
activity [1]: 66.5% | activity [2]: 66.6%

COc1cc(SC#N)ccc1N=Cc1c(C)[nH]n(-c2ccc(C)c(C)c2)c1=O
activity [1]: 93% | activity [2]: 97.7%

Cc1ccc(C2=NS(=O)(=O)N(C)C(C(=O)NCc3cccs3)=C2)cc1
activity [1]: 5.95% | activity [2]: 0.8%

Nc1ccc(C(=O)NN2C(=O)[C@H](Cl)C2c2ccc(Cl)cc2)cc1 (stereo not given in full)
activity [1]: 99.3% | activity [2]: 99.5%

Cc1ccc2nc(NC(=O)c3ccco3)sc2c1
activity [1]: 80.4% | activity [2]: 76.2%

Cc1occc1C(=O)O/N=C(\N)c1ccc(Cl)cc1
activity [1]: 81.6% | activity [2]: 84.7%

N#Cc1ccc(C(=O)Nc2nc(-c3cccs3)c(C(=O)C(F)(F)F)s2)cc1
activity [1]: 36.9% | activity [2]: 37%

CCn1nnc(NC(=O)c2ccc(C(C)(C)C)cc2)n1
activity [1]: 69.1% | activity [2]: 75.2%

O=C(Oc1cccc(/C=N/NC(=O)c2ccccn2)c1)c1ccc([N+](=O)[O-])cc1
activity [1]: 42.9% | activity [2]: 20.2%

N=NC(=O)c1ccccc1Nc1c(O)[nH]c2ccccc12
activity [1]: 93.5% | activity [2]: 92.1%

Cc1ccc(C(=O)Nc2ccc3c(c2)OCCO3)c(C)c1
activity [1]: 91.6% | activity [2]: 91.5%

CC(C)(C)OC(=O)NCc1ccc(NC(=O)c2nc[nH]c2C(=O)NCCCCNC(=O)c2[nH]cnc2C(=O)Nc2ccc(CNC(=O)OC(C)(C)C)cc2)cc1
activity [1]: 95.1% | activity [2]: 96.2%

O=C(Cn1ncc(Cl)c(Cl)c1=O)c1ccc(Cl)cc1
activity [1]: 99.7% | activity [2]: 99.6%

CCCCNC(=O)c1cn(C)c2ccc(S(=O)(=O)N3CC(C)CC(C)C3)cc2c1=O (stereo not given)
activity [1]: 42.1% | activity [2]: 41.5%

C(=C\c1nc2ccccc2[nH]1)/c1ccccc1
activity [1]: 93.8% | activity [2]: 93.6%

COc1ccc(C(=O)O/N=C(\N)c2ccccc2Cl)cc1OC
activity [1]: 95.7% | activity [2]: 92.8%

Cn1c(-c2ccccc2F)cc2onc(-c3ccccc3)c2c1=O
activity [1]: 63% | activity [2]: 65.1%

CNC(=S)N1N=C(c2ccccc2)CC1c1ccc(Br)cc1 (stereo not given)
activity [1]: -12.4% | activity [2]: -42.7%

COc1ccc(C(=O)Nc2cc(C)on2)cc1
activity [1]: 49.3% | activity [2]: 38.6%

O=C(N/N=C/c1ccc(Br)s1)c1ccccn1
activity [1]: 44.5% | activity [2]: 46.6%

Cc1ccc(/C(N)=N/OC(=O)c2ccc(C)cc2Cl)cc1
activity [1]: 97.3% | activity [2]: 96.4%

CCCCn1c(NS(=O)(=O)c2ccc(C)cc2)c(S(=O)(=O)c2ccccc2)c2nc3ccccc3nc21
activity [1]: -5.92% | activity [2]: -15%

Nc1nc(CCl)nc(Nc2ccc3ccccc3c2)n1
activity [1]: 99.1% | activity [2]: 97.8%

S=C(Nc1ccc(Cl)cc1)c1nc2ccccc2[nH]1
activity [1]: 60.6% | activity [2]: 65.9%

Clc1ccc2nc(-c3ccccc3)cn2c1
activity [1]: 72.7% | activity [2]: 74.1%

O=C(OCn1ncc(Cl)c(Cl)c1=O)c1cccc(C(F)(F)F)c1
activity [1]: 99.2% | activity [2]: 99.3%

COC(=O)c1ccccc1NC(=O)c1nc(S(=O)(=O)Cc2ccccc2)ncc1Cl
activity [1]: 84.1% | activity [2]: 99.6%

CS(=O)(=O)c1ccc2nc(NC(=O)c3ccco3)sc2c1
activity [1]: 61% | activity [2]: 57.8%

CC(C)C[C@H]1CNC(=S)N1C[C@H]1CCCN1C[C@H](Cc1ccccc1)N1C[C@H](Cc2ccc(O)cc2)N(CC2CCCCC2)C1=S
activity [1]: -0.175% | activity [2]: -1.23%

Cn1nccc1C(=O)Oc1cccc(/C=N/NC(=O)c2ccccc2O)c1
activity [1]: 44.5% | activity [2]: 13.6%

CCCc1cc(=O)[nH]c(SCC(=O)c2c(N)n(C3CC3)c(=O)[nH]c2=O)n1
activity [1]: 80.3% | activity [2]: 88.8%

COc1ccc(-c2cc3cc4c(cc3cn2)OCO4)cc1
activity [1]: 60.3% | activity [2]: 52.8%

c1ccc(-c2cnc(-c3ccccc3)nn2)cc1
activity [1]: 64.9% | activity [2]: 68.4%

CCCc1cc(=O)[nH]c(SCC(=O)c2c(N)n(CC(C)C)c(=O)n(C)c2=O)n1
activity [1]: 80.5% | activity [2]: 83.7%

CC1CCc2c(sc(/N=C/c3ccco3)c2C(N)=O)C1 (stereo not given)
activity [1]: 54.1% | activity [2]: 56.5%

COc1ccc(C(=O)c2no[n+]([O-])c2C(=O)c2ccc(OC)cc2)cc1
activity [1]: 98.3% | activity [2]: 99%

Cn1c2c(c(=O)n(C)c1=O)C(C(F)(F)F)(C(F)(F)F)N=C(c1ccc(Cl)cc1)N2
activity [1]: 54.8% | activity [2]: 52.3%

O=C(COc1ccc(Cl)cc1Cl)Nc1ccccc1F
activity [1]: 54.9% | activity [2]: 40.5%

Clc1ccc(-c2nc(-c3cnccn3)no2)cc1
activity [1]: 45.6% | activity [2]: 39.1%

N/C(=N\OC(=O)c1ccc(Cl)cc1)c1ccc(Cl)cc1
activity [1]: 92.4% | activity [2]: 76.8%

Clc1ccc(-n2cnc3c(Cl)ncnc32)cc1Cl
activity [1]: 71.7% | activity [2]: 79%

Cc1ccc2c(c1)N=C(c1ccccc1)CC(C(Cl)Cl)=N2
activity [1]: 29.4% | activity [2]: 18%

O=C1C(=C2CCc3ccccc32)Cc2ccccc21
activity [1]: 41.5% | activity [2]: 48.9%

NC(Cc1ccc(C(F)(F)F)cc1)c1csc(Nc2nncc3ccccc23)n1 (stereo not given)
activity [1]: 38.8% | activity [2]: 89.1%

Source: PubChem BioAssay
